Source: PubChem BioAssay AID588436 (Broad Institute, 2011)
Screen size: about 350,000 compounds; about 550 (0.16%) were called active. Cut-off read from the data, not from the text of the source: active = activation mostly above about 9.7% (no sharp cut-off); inconclusive = no clear call, values can overlap the other calls; inactive = mostly below about 3.7%. The list comes from a sample in which actives are over-represented; it also holds similar structures and randomly drawn compounds.

Assay: inducers of Vibrio cholerae quorum light production without autoinducers, primary screen, BH1578 luxS cqsA deficient, single point (AID 588436)
Conditions: V. cholerae BH1578 lux reporter, luminescence, 6 h, at 18.7 µM; hits give high values

SMILES | activation
COC(=O)c1ccc(CNC(=O)Cn2cc(C)c(=O)[nH]c2=O)cc1 | -1.31% (inactive)
C=CCn1cc(-c2cccc(C(F)(F)F)c2)cc(C#N)c1=O | -4.13% (inactive)
Fc1c(F)c(C(F)(F)F)c(F)c(F)c1N1CCN(c2ccc3nnc(C(F)(F)F)n3n2)CC1 | 0.463% (inactive)
COc1ccc(-c2coc3c(C(=O)NC(C)C)cccc23)c(C)c1 | -0.54% (inactive)
COC(=O)CN1C(=O)C(C)(C)Oc2ccc(C(=O)Nc3cccc(OC)c3)cc21 | -0.813% (inactive)
CN(CC(=O)Nc1ccc(OC(F)(F)F)cc1)C(=O)C1CCC1 | 18.8% (active)
CC(=O)N1CCN(C(=O)C2(NC(=O)Nc3ccc(C)cc3)CCCCC2)CC1 | -0.583% (inactive)
CCOc1ccc(Oc2nc(C)cc(OC)n2)nn1 | -0.469% (inactive)
Cc1cc(C)nc(SCc2cn3c(C)cc(C)nc3n2)n1 | -0.12% (inactive)
Cc1cc(C)c(C#N)c(SCC(=O)NN2CC(=O)N(c3ccccc3F)CC2=O)n1 | 2.85% (inactive)
COc1ccccc1C(=O)NC(=O)COC(=O)C1CC1 | 0.621% (inactive)
CCn1c2c(c3ccc(OC)cc31)CCCC2=O | inactive
Cc1cccc(N2CCN(C(C)C(=O)N3CCc4ccccc43)CC2)c1C (stereo not drawn) | -0.336% (inactive)
Cc1cc(C)c(S(=O)(=O)n2cc(C(C)C(N)C(=O)O)c3ccccc32)c(C)c1 (stereo not drawn) | inactive
COc1ccc(C(C)C)cc1-c1ccc2nncn2c1 | -1.12% (inactive)
COCCNc1ncnc2c1ncn2[C@H]1CN(CCN2CCOCC2)C[C@@H](CO)O1 | -0.715% (inactive)
COc1ccc(S(=O)(=O)N2CCSCC2)cc1 | inactive
O=C(CN1CCCCC1)Nc1ccc(Br)cc1C(=O)c1ccccc1Cl | -0.319% (inactive)
CC(NC(=O)COC(=O)C1CCN(S(=O)(=O)c2ccccc2C(F)(F)F)CC1)c1ccccc1 (stereo not drawn) | -0.574% (inactive)
Cc1noc(C)c1S(=O)(=O)N(C)Cc1ccccc1 | inactive

SMILES | activation
Cc1ccnc(NC(=O)CCC(=O)N(CC(=O)NCc2ccccc2)Cc2ccco2)c1 | -0.537% (inactive)
Cn1ccc(=Nc2ccc(NC(=O)c3ccc(N=c4ccn(C)c5ccc([N+](=O)[O-])cc45)cc3)cc2)cc1 | 52.2% (active)
OC[C@@H]1CN(Cc2cccs2)C[C@H](n2cnc3c(Nc4ccccc4)ncnc32)O1 | -0.66% (inactive)
CN(C)c1ccc(CNC2C3CC4CC(C3)CC2C4)cc1 (stereo not drawn) | -0.358% (inactive)
COc1ccccc1-c1cnn2c(N3CCOCC3)cc(C)nc12 | -0.198% (inactive)
CS(=O)(=O)c1sc(C(=O)NC(=S)Nc2ccc(OC(F)(F)F)cc2)c2c1C=CCC2 | 0.546% (inactive)
CCOC(=O)C1(CCOc2ccccc2)CCN(Cc2cc(OC)cc(OC)c2)CC1 | 21.2% (active)
COc1ccc2ccccc2c1CNc1nnnn1C | inactive
Oc1ccc(CNc2ccccc2O)cc1 | -0.266% (inactive)
CNC(=O)N1c2ccccc2C=Cc2ccccc21 | -0.261% (inactive)
COc1ccc(NC(=O)CN(C)C(=O)CNC(=O)C2CCCCC2)cc1 | 1.72% (inactive)
COc1ccc(C)cc1NC(=O)NCCCCc1ccccc1 | inactive
COc1ccc(-c2cc(C)nc3nc(N)nn23)cc1 | -1.41% (inactive)
COc1ccc(-n2ncc3c2CC(C)(C)CC3NC(=O)CCc2c(C)noc2C)cc1 (stereo not drawn) | -0.606% (inactive)
Cc1ccc(SCC(=O)Nc2nncs2)cc1 | inactive
COc1cc(N/C=C2\CC(=O)NC(C)=C2C#N)cc(OC)c1OC | -0.38% (inactive)
CN(C)/C=C/c1c(C#N)c(=O)ncn1Cc1ccccc1 | inactive
CC(CCc1ccccc1)NCC(O)c1cccc([N+](=O)[O-])c1 (stereo not drawn) | -0.322% (inactive)
COc1ccc2[nH]c(=O)c(CNc3ccc(C)c(C)c3)cc2c1 | 16.7% (active)
CC(=O)OCCN(CCCn1c(-c2ccncc2)nc2ccccc21)c1nc(-c2ccc(C)cc2)cs1 | -0.447% (inactive)

SMILES | activation
CCn1nnc2cc(C(=O)Nc3ccc(C(=O)OC(C)C)cc3)ccc21 | inactive
CCC(=O)c1c[nH]c(C(=O)NCC2CCCO2)c1 (stereo not drawn) | -0.144% (inactive)
CN(CC1CCCO1)S(=O)(=O)c1ccc(C(=O)Nc2ccc([N+](=O)[O-])cc2)cc1 (stereo not drawn) | inactive
O=C(CCN1C(=O)c2ccccc2C1=O)C1=NN[C@@H]2C(=O)N(c3ccc(F)cc3)C(=O)[C@H]12 | 1.21% (inactive)
COc1ccc(S(=O)(=O)N(C)C[C@H]2Oc3c(NC(=O)Nc4ccc5c(c4)OCO5)cccc3C(=O)N([C@H](C)CO)C[C@@H]2C)cc1 | 1.22% (inactive)
CCC1CCCCN1C(=O)Nc1cccc(NC(=O)N2CCCCC2CC)c1 (stereo not drawn) | inactive
Cc1c(Br)c([N+](=O)[O-])nn1CC(=O)Nc1sc2c(c1C(=O)OC(C)C)CCC(C)C2 (stereo not drawn) | -0.23% (inactive)
CCOc1ccccc1NC(=O)CCc1nnc2ccc(NCc3ccco3)nn12 | -0.0905% (inactive)
CC(=O)OC(C)C[N+](C)(C)C (stereo not drawn) | 22.9% (active)
O=c1cc(CO)oc(C(Nc2cccc([N+](=O)[O-])c2)c2ccccn2)c1O (stereo not drawn) | -0.237% (inactive)
NNC(=O)c1nnn(-c2nonc2N)c1CN1CCCC1 | 67.1% (active)
CCOC(=O)C1(CCOC)CCN(Cc2ccc(C(=O)OC)cc2)CC1 | 0.0345% (inactive)
COc1ccc(Cl)cc1NC(=O)CN(C)Cc1ccc(OC)c(OC)c1 | -0.294% (inactive)
CCCCn1nnnc1NCc1cc(OC)c(OC)c(OC)c1 | inactive
CCN(CC)c1nc(-c2ccccc2)cc(C(F)(F)F)c1C#N | 17.9% (active)
Cc1ccc(Cl)cc1NC(=O)C1CCCN(c2cnccn2)C1 (stereo not drawn) | -2.5% (inactive)
COc1ccc(CC(=O)c2ccc(O)cc2O)cc1OC | 1.54% (inactive)
CCOC(=O)C1(CCOc2ccccc2)CCN(Cc2ccc(C#CCCO)cc2)CC1 | inactive
